PubChem BioAssay (Tox21)
Where “and” joins values, the source holds several entries; their conditions need not be identical. Identical values can stand only once. Records with an inconclusive call do not appear. A call without a number means that no potency is given here. Where a structure was tested more than once in an assay, its records may differ in their call. Calls of active or inactive are those of the source. Unless noted, calls follow the shape of the dose curve; as a rule, active = well fitted curve in the direction sought with a large enough effect in the repeat runs; inconclusive = weak or mixed curves; inactive = no such curve, though single readings can be large; an effect the other way counts as inactive or inconclusive.

Tests used:
[1] = molecular target: Nuclear receptor subfamily 1 group I member 3 (Homo sapiens) (UniProt Q14994); test: qHTS assay to identify small molecule antagonists of the constitutive androstane receptor (CAR) signaling pathway (AID 1224838); also: nearly all actives have a fitted effect of over 40% in size; also: potency is read from the fitted curve at half-maximal effect
Summary of the method: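 HepG2 cells stably carrying hCAR and a CYP2B6-2.2kb luciferase reporter, seeded 4 hrs before compound (15 concentrations). Stimulated with 50 nM CITCO for 24 hr at 37 C. ONE-Glo luminescence read after 30 min at room temperature.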

[2] = molecular target: Nuclear receptor subfamily 1 group I member 3 (Homo sapiens) (UniProt Q14994); test: qHTS assay to identify small molecule agonists of the constitutive androstane receptor (CAR) signaling pathway (AID 1224839); also: nearly all actives have a fitted effect of over 15% in size; also: potency is read from the fitted curve at half-maximal effect
Summary of the method: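 HepG2 cells stably expressing hCAR and a CYP2B6-2.2kb luciferase reporter were treated with compounds at 15 concentrations plus 0.75 uM PK11195 (final) for 24 h at 37 C; luminescence was read after ONE-Glo addition.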

[3] = qHTS assay to identify small molecule antagonists of the estrogen related receptor signaling pathway with the pleiotropic PPARgamma coactivator (PGC) from Tox21 10K library - cell viability counter screen (AID 1224840; active = well fitted cell-killing curve with a large enough effect in the repeat runs, not every such curve was filed as active; also: nearly all actives have a fitted effect of over 40% in size; also: potency is read from the fitted curve at half-maximal effect)
Summary of the method: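 PGC/ERR cells (2,000/well) plated 6 h, then compound-treated for 17.5 h at 37 C. Viability measured by CellTiter-Fluor fluorescence after 30 min at 37 C, multiplexed with the pathway assay.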

[4] = qHTS assay to identify small molecule antagonists of the estrogen related receptor signaling pathway with the pleiotropic PPARgamma coactivator (PGC) from Tox21 10K library (AID 1224841; call rule not given here; also: actives are mostly falling curves and most rising ones were filed inactive; nearly all actives have a fitted effect of over 50% in size; also: potency is read from the fitted curve at half-maximal effect)
Summary of the method: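 PGC/ERR cell line, 2,000 cells/well, pre-incubated 6 hours at 37 C, then exposed to compounds for 18 hours at 37 C; luciferase read with One-Glo luminescence after 30 min at room temperature.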

[5] = qHTS assay to identify small molecule agonists of the estrogen related receptor signaling pathway with the pleiotropic PPARgamma coactivator (PGC) from Tox21 10K library (AID 1224842); also: nearly all actives have a fitted effect of over 15% in size
Summary of the method: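 PGC/ERR reporter cells (NTP line) were seeded 2,000 per well, rested 6 h at 37 C/5% CO2, then pin-dosed with compounds in DMSO for 18 h at 37 C; luciferase read by One-Glo luminescence after 30 min at room temperature.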

[6] = molecular target: Thyrotropin receptor (Homo sapiens) (UniProt P16473); test: qHTS assay to identify small molecule agonists of the thyroid stimulating hormone receptor (TSHR) signaling pathway (AID 1224843; calls by dose curve; also: nearly all actives have a fitted effect of over 45% in size; also: potency is read from the fitted curve at half-maximal effect)
Summary of the method: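 TSHR-expressing HEK293 cells (800 per well) were exposed to compounds for 30 min at room temperature. cAMP was then detected by HTRF competition with cAMP-d2 and anti-cAMP cryptate, read after 1 h at room temperature. Fifteen concentrations, triplicate.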

[7] = qHTS assay to identify small molecule agonists of the hypoxia (HIF-1) signaling pathway - cell viability counter screen (AID 1224844; calls by dose curve; also: nearly all actives have a fitted effect of over 50% in size; also: potency is read from the fitted curve at half-maximal effect)
Summary of the method: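 HRE-bla ME-180 cells, 2,000/well in 0.5% dialyzed FBS medium, treated 17 h at 37C with compounds. Viability read in the same wells as the bla reporter, by CellTiter-Glo luminescence after 30 min at room temperature.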

[8] = qHTS assay to identify small molecule agonists of H2AX (AID 1224845; active = well fitted activation curve with a large enough effect in the signal ratio in the repeat runs, not every such curve was filed as active; the % refers to the signal ratio)
Summary of the method: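 Wild-type CHO-K1 cells plated overnight, then exposed 3 hr at 37C to compounds at 15 concentrations (0.76% DMSO). Lysed, then HTRF anti-pH2AX(S139)-cryptate/anti-H2AX-d2 detection after 24 hr at room temperature; emissions 665 and 620 nm.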

[9] = qHTS assay to identify small molecule agonists of the hypoxia (HIF-1) signaling pathway (AID 1224846; active = well fitted activation curve with a large enough effect in the signal ratio in the repeat runs, not every such curve was filed as active; the % refers to the signal ratio)
Summary of the method: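 HRE-bla ME-180 beta-lactamase reporter cells in medium with 0.5% dialyzed FBS, pre-incubated 5 h then exposed to compounds 17 h at 37C, 5% CO2; reporter induction read with CCF4-AM FRET substrate.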

[10] = qHTS assay to identify small molecule agonists of H2AX - cell viability counter screen (AID 1224847; calls by dose curve; also: nearly all actives have a fitted effect of over 30% in size; also: potency is read from the fitted curve at half-maximal effect)
Summary of the method: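 Wild-type CHO-K1 cells (10% FBS medium) were plated overnight at 37C, exposed to compounds at 15 concentrations for 3 hr at 37C (0.76% DMSO final), and viability was read as CellTiter-Glo luminescence after 30 min at room temperature.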

[11] = qHTS assay to identify small molecule antagonists of the estrogen related receptor (ERR) signaling pathway from Tox21 library (AID 1224848); also: nearly all actives have a fitted effect of over 50% in size; also: potency is read from the fitted curve at half-maximal effect
Summary of the method: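 Cells: ERR line, 2,000/well; 6 h preincubation 37 C/5% CO2. Cpd in DMSO via pin tool; 18 h, 37 C. ONE-Glo, 30 min RT, luminescence.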

[12] = qHTS assay to identify small molecule agonists of the estrogen related receptor (ERR) signaling pathway from Tox21 library (AID 1224849; calls by dose curve; also: nearly all actives have a fitted effect of over 15% in size); conditions: ERR reporter cell line, ONE-Glo luciferase, 18 h
Summary of the method: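 ERR reporter cells (NTP line) pre-incubated 6 hours at 37 C, then exposed to compounds for 18 hours at 37 C. ONE-Glo luciferase luminescence was read after 30 minutes at room temperature.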

[13] = qHTS RealTime-Glo MT Cell Viability Assay in HepG2 cells - 24 hour (AID 1224867); also: nearly all actives have a fitted effect of over 50% in size; also: potency is read from the fitted curve at half-maximal effect
Summary of the method: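 qHTS, HepG2, 600 cells/well, RealTime-Glo (NanoLuc + prosubstrate) added with cells; 5 h preincubation; DMSO compound addition; 37 C; luminescence at 0/8/16/24/32/40 h.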

[14] = qHTS RealTime-Glo MT Cell Viability Assay in HEK293 cells - 32 hour (AID 1224868); also: nearly all actives have a fitted effect of over 50% in size; also: potency is read from the fitted curve at half-maximal effect
Summary of the method: (§1)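 Assay medium contained NanoLuc luciferase plus cell-permeant prosubstrate, added with HEK293 cells at 600 cells/well. After 5 h at 37 C/5% CO2 compounds were added; plates stayed at 37 C for 40 h with serial luminescence reads.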

[15] = A CellTox Green Cytotoxicity Assay to monitor cytotoxicity in HEK293 cells - 0 hour (AID 1224869); also: nearly all actives have a fitted effect of over 50% in size
Summary of the method: (§2)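 HEK293 cells, 600/well, were preincubated 5 hours and then exposed to compounds at 37 C for up to 40 hours. A cell-impermeant cyanine dye staining dead-cell DNA was read by fluorescence at 0, 8, 16, 24, 32 and 40 h time points.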

[16] = qHTS RealTime-Glo MT Cell Viability Assay in HepG2 cells - 40 hour (AID 1224870); also: nearly all actives have a fitted effect of over 50% in size; also: potency is read from the fitted curve at half-maximal effect
Summary of the method: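 HepG2 cells mixed with RealTime-Glo MT reagents (NanoLuc plus cell-permeant prosubstrate) were seeded at 600 cells/well, incubated 5 h at 37 C/5% CO2, then pinned with compounds in DMSO; nonlytic luminescence tracked viability during 40 h treatment.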

[17] = A CellTox Green Cytotoxicity Assay to monitor cytotoxicity in HEK293 cells - 40 hour (AID 1224871); also: nearly all actives have a fitted effect of over 45% in size; also: potency is read from the fitted curve at half-maximal effect
Summary of the method: as §2

[18] = qHTS RealTime-Glo MT Cell Viability Assay in HEK293 cells - 16 hour (AID 1224872); also: nearly all actives have a fitted effect of over 50% in size; also: potency is read from the fitted curve at half-maximal effect
Summary of the method: as §1

Thyrotropin receptor (Homo sapiens), sequence (P16473 whole entry, looked up): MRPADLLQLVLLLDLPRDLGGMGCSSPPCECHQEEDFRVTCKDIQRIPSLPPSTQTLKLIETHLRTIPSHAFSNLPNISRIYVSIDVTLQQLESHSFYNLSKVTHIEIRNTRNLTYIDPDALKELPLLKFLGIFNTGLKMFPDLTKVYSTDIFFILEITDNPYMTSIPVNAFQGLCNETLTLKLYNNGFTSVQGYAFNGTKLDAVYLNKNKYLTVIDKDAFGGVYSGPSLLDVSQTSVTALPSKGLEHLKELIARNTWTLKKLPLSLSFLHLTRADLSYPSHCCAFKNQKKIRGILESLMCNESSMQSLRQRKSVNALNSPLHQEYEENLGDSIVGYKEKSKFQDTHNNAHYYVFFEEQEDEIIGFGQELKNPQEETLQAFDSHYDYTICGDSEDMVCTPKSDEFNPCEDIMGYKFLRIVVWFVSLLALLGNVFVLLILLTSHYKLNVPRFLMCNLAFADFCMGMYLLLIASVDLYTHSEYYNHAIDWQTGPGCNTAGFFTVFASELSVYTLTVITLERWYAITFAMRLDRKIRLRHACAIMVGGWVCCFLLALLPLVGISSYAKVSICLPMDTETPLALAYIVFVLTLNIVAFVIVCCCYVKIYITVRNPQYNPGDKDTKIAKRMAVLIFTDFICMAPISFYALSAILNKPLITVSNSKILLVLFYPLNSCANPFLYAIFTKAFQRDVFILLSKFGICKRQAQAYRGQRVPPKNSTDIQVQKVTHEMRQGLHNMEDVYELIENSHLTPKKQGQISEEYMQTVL
Nuclear receptor subfamily 1 group I member 3 (Homo sapiens), sequence (Q14994 whole entry, looked up): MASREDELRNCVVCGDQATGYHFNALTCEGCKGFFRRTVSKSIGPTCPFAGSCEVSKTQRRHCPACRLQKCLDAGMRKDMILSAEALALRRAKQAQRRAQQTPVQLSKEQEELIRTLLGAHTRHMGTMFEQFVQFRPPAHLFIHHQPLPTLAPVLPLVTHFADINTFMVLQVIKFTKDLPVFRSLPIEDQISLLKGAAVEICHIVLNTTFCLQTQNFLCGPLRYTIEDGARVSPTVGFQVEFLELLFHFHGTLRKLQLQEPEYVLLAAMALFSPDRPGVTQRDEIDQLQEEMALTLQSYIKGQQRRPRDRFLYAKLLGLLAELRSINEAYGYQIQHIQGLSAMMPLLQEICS

Cc1c(F)c(N2CCNC(C)C2)cc2c1c(=O)c(C(=O)O)cn2C1CC1 (stereo unspecified)
Potency [1]: inactive | Potency [2]: inactive | Potency [3]: inactive | Potency [4]: inactive | Potency [5]: inactive | Potency [6]: inactive | Potency [7]: inactive | Potency [8]: inactive | Potency [9]: inactive | Potency [10]: inactive | Potency [11]: inactive | activity change, positive = activation ([12]; at 42.5 µM (top of the series)): 9.53% (inactive) | Potency [13]: inactive | Potency [14]: inactive | Potency [15]: inactive | Potency [16]: inactive | Potency [17]: inactive | Potency [18]: inactive

O=C(O)c1ccc2cc(C(=O)O)ccc2c1
Potency [1]: inactive | Potency [2]: inactive | Potency [3]: inactive | Potency [6]: inactive | Potency [7]: inactive | Potency [8]: inactive | Potency [9]: inactive | Potency [10]: inactive | Potency [14]: inactive | Potency [15]: inactive | Potency [16]: inactive | Potency [17]: inactive | Potency [18]: inactive

O=C1c2ccccc2C(=O)N1SC1CCCCC1
Potency [1]: 68.5 µM (active) | Potency [2]: inactive | Potency [3]: inactive | Potency [6]: inactive | Potency [7]: 54.9 µM (active) | Potency [10]: 89.7 µM (active) and 89.8 µM (active) | Potency [14]: 24.5 µM (active) and 38.9 µM (active) | Potency [15]: inactive | Potency [16]: inactive and 43.6 µM (active) | Potency [17]: 12.3 µM (active) and 21.9 µM (active) | Potency [18]: 34.6 µM (active) and 38.9 µM (active)

CCCCCCCCCCCCCCCC[N+](C)(C)CC
Potency [3]: 30.7 µM (active) and inactive | Potency [6]: inactive | Potency [7]: inactive | Potency [8]: inactive | Potency [10]: 101 µM (active) and 49.2 µM (active) | Potency [11]: 17.3 µM (active) and 10.6 µM (active) | activity change, positive = activation ([12]; at 42.5 µM (top of the series)): -55.4% (inactive) | activity change, positive = activation ([12]; at 92.4 µM (top of the series)): -72.7% (inactive) | Potency [13]: 24.6 µM (active) and 23.9 µM (active) | Potency [14]: 4.91 µM (active) and 4.77 µM (active) | Potency [15]: inactive | Potency [16]: 19.6 µM (active) and 19 µM (active) | Potency [17]: 43.8 µM (active) and 23.9 µM (active) | Potency [18]: 21.9 µM (active) and 6.74 µM (active)

OC1CCC(C2CCCCC2)CC1 (stereo unspecified)
Potency [3]: inactive | Potency [4]: inactive | Potency [7]: inactive | Potency [8]: inactive | Potency [9]: inactive | Potency [11]: inactive | activity change, positive = activation ([12]; at 92.4 µM (top of the series)): -1.53% (inactive) | Potency [13]: inactive | Potency [14]: inactive | Potency [15]: inactive | Potency [16]: inactive | Potency [17]: inactive | Potency [18]: inactive

CC(C)=CCC1=C(O)c2ccccc2C(=O)C1=O
Potency [1]: inactive | Potency [2]: 27.1 µM (active) | Potency [4]: 2.42 µM (active) | Potency [5]: inactive | Potency [7]: inactive | Potency [9]: inactive | Potency [11]: 1.92 µM (active) | activity change, positive = activation ([12]; at 92.4 µM (top of the series)): -51.5% (inactive) | Potency [13]: inactive | Potency [15]: inactive | Potency [16]: inactive | Potency [17]: inactive

C/C=C/C=C/COC(=O)C(C)C
Potency [1]: inactive | Potency [2]: inactive | Potency [3]: inactive | Potency [9]: inactive | Potency [15]: inactive

O=C(O)CCN(C1(C(=O)NO)CCCC1)S(=O)(=O)c1ccc(Oc2ccc(F)cc2)cc1
Potency [1]: inactive | Potency [2]: inactive | Potency [3]: inactive | Potency [4]: inactive | Potency [5]: inactive | Potency [6]: inactive | Potency [7]: inactive | Potency [8]: inactive | Potency [9]: inactive | Potency [10]: inactive | Potency [11]: inactive | activity change, positive = activation ([12]; at 92.4 µM (top of the series)): 4.9% (inactive) | Potency [13]: inactive | Potency [14]: inactive | Potency [15]: inactive | Potency [17]: inactive | Potency [18]: inactive

CN1CCN(Cc2cc(-c3ccc4[nH]c(=O)oc4c3)co2)[C@@H](c2ccc(F)cc2)C1
Potency [1]: inactive | Potency [2]: inactive | Potency [6]: 13.2 µM (active) | Potency [8]: inactive | Potency [9]: inactive | Potency [14]: 21.1 µM (active) | Potency [15]: inactive

COc1ccc(NC(=O)CC(C)=O)cc1
Potency [1]: inactive | Potency [2]: inactive | Potency [3]: inactive | Potency [6]: inactive | Potency [7]: inactive | Potency [8]: inactive | Potency [9]: inactive | Potency [10]: inactive | Potency [14]: inactive | Potency [16]: inactive | Potency [18]: inactive

CCCCCCCCCCCCOCCOCCOCCOCCOCCOCCOCCOCCOCCO
Potency [1]: inactive | Potency [2]: inactive | Potency [4]: 5.31 µM (active) | Potency [8]: inactive | Potency [10]: 55.2 µM (active) | Potency [11]: 2.98 µM (active) | activity change, positive = activation ([12]; at 42.5 µM (top of the series)): -54.8% (inactive) | Potency [14]: 5.35 µM (active) | Potency [16]: inactive | Potency [17]: 10.7 µM (active) | Potency [18]: 6.01 µM (active)

CN1CCC[C@@H]1CCO[C@](C)(c1ccccc1)c1ccc(Cl)cc1
Potency [2]: inactive | Potency [4]: inactive | Potency [5]: inactive | Potency [7]: 21.3 µM (active) | activity change, positive = activation ([12]; at 42.5 µM (top of the series)): -35.9% (inactive) | Potency [14]: 19 µM (active) | Potency [15]: inactive | Potency [16]: 23.9 µM (active) | Potency [17]: 26.8 µM (active)
